The panel holds about 83,000 compounds, 20% with a hit somewhere; the sample as a whole holds those more often.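 Method: cells in 96-well plates; compound added at one concentration; 48 h incubation; percent growth measured; values under 10 scored active.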 Unmarked numbers belong to inactive results. Active and inactive are the calls of the source.
tested on: ACHN renal; assay: NCI-60 one-dose screen, 48 h (100 = growth as untreated, 0 = no growth, -100 = all killed); details: 10 µM unless noted

| SMILES | growth |
| --- | --- |
| O=C1Nc2ccccc2/C1=N/N=C/c1c[nH]c2ccccc12 | 48.3% |
| Cc1nc2ccc(C(=O)NCc3cc(C(=O)O)c(C)o3)cc2nc1C | 99.4% |
| Cc1ccc(S(=O)(=O)NN/C(N)=N\S(=O)(=O)c2cc(C)c(Cl)cc2SCc2ccccc2)cc1 | 93.6% |
| COc1ccc(-c2nnc(SCC(=O)NC3=NN=C(c4ccccc4)CS3)o2)cc1 | 99.6% |
| Cn1ncc2c(Nc3ccc(Br)cc3)nc(Nc3ccc(Br)cc3)nc21 | 40.1% |
| Cc1cn(C2CCCCC2)c(=O)[nH]c1=O | 103% |
| Cl.Fc1c[c-]c(-c2ccccn2)c(F)c1.[Pt].c1ccc(P(c2ccccc2)C([PH+](c2ccccc2)c2ccccc2)[PH+](c2ccccc2)c2ccccc2)cc1 | 17.5% |
| N=C(N)c1ccc(-c2ccc(-c3ccc(Cl)c(Cl)c3)o2)cc1 | -70.7% (active) |
| Cc1cc(=O)c2cc3nc(-c4cccnc4)oc3c(Br)c2o1 | 110% |
| C=C1C(=O)O[C@H]2[C@H]1CC/C(COC(=O)/C=C/C(=O)NCc1ccc(Cn3c(=O)sn(-c4ccccc4)c3=O)cc1)=C\CC[C@@]1(C)O[C@@H]21 | -47.3% (active) |
| Cc1ccc(/C=C(\C#N)n2nnc3cc(Cl)c(Cl)cc32)cc1 | 25.7% |
| N=C(N)c1ccc(-c2ccc(-c3ccc(Cl)c(Cl)c3)o2)nc1 | -86.9% (active) |
| COc1ccccc1C(=O)NC(=S)Nc1ccc(-c2nc3ccccc3[nH]2)cc1 | 71.4% |
| COC(=O)c1ccc2oc(NC(=O)c3ccc(N4CCOCC4)c([N+](=O)[O-])c3)nc2c1 | 94.1% |
| COC(=O)c1ccc(CSc2nnc(-c3ccncc3)o2)cc1 | 100% |
| N#C/C(=C\c1ccc2c(c1)OCO2)n1nnc2ccccc21 | 22.9% |
| O=C(NC(=S)Nc1ccc(-c2nc3ccccc3[nH]2)cc1)c1ccc2ccccc2c1 | -0.473% (active) |
| COc1cc2c(c(OC)c1OC)C(=O)/C(=C/c1cc(C)c(O)c(C)c1)S2 | 45.8% |
| COc1ccc(-c2cc(-c3ccc(Nc4nc(Nc5ccccc5)nc(Nc5ccc(Cl)cc5)n4)cc3)nc(N)c2C#N)cc1 | -82.2% (active) |
| Cc1c(Cl)cccc1NS(=O)(=O)c1ccccc1 | 98.4% |

| SMILES | growth |
| --- | --- |
| CCn1c(Sc2nnc(NC(C)=O)s2)nc2c1c(=O)n(C)c(=O)n2C | 95.5% |
| NS(=O)(=O)c1cn(-c2ncnc3nc[nH]c23)ccc1=O | 99.2% |
| CN1C(=O)CCC(N2C(=O)c3cccc(NCCOCCOCCNC(=O)c4cc5c(o4)C(=O)c4ccccc4C5=O)c3C2=O)C1=O (centres undefined) | 8.82% (active) |
| COc1ccc(Nc2ncc(Br)c(NCCCNC(=O)C3CCC3)n2)cc1 | 19.5% |
| COc1ccccc1NC(=O)Nc1ccc(-c2nc3ccccc3o2)cc1 | 95.4% |
| N#C/C=C(\c1ccc([N+](=O)[O-])cc1)n1nnc2cc(Cl)c(Cl)cc21 | -85% (active) |
| O=C(c1ccccc1)c1ccc(N2C(=O)C3C4c5ccccc5C(/C=C/C(=O)c5ccccn5)(c5ccccc54)C3C2=O)cc1 (centres undefined) | -25.4% (active) |
| Cc1cc(-c2ccc(N(C)C)cc2)c2sc(=O)[nH]c2n1 | 83.2% |
| N#Cc1c(NC(=O)c2ccccc2I)sc2c1CCCC2 | 50.9% |
| C[C@@H]1CC[C@@H]2[C@@H]1[C@H](OC(=O)/C=C/c1ccccc1)[C@]1(CCCOCCOCCOCCOC(=O)CCCC[C@@H]3SC[C@@H]4NC(=O)N[C@@H]43)C[C@@H](OC(=O)CO)[C@@]2(C)O1 | 102% |
| CCn1c(Sc2nnc(NC(=O)CCN3CCCC3)s2)nc2c1c(=O)n(C)c(=O)n2C | 100% |
| Cl.Fc1c[c-]c(-c2ccccn2)c(F)c1.[Pt].c1ccc([PH+](C[PH+](c2ccccc2)c2ccccc2)c2ccccc2)cc1 | -97.8% (active) |
| CCCCCCCC/C=C/CCCCCCCC1=NCC[N+]1(CCO)CCO | 82.2% |
| CCOC(=O)N1CCc2c(sc3c2C(=O)N[C@H](c2ccc(OC)cc2)N3)C1 | 103% |
| CCOc1ccc(-c2nc3ccc(-c4nc5ccc(N6CCN(C)CC6)cc5[nH]4)cc3[nH]2)cc1OCC | 81.9% |
| O=C(NCCN1CCC(O)CC1)c1cc2c(o1)C(=O)c1ccccc1C2=O | -89.2% (active) |
| Cl.Fc1c[c-]c(-c2ccccn2)c(F)c1.[Pt].c1ccc([PH+](c2ccccc2)c2ccccc2[PH+](c2ccccc2)c2ccccc2)cc1 | -100% (active) |
| O=C(NCCOCCOCCOCCNC(=O)c1cc2c(o1)C(=O)c1ccccc1C2=O)NC12CC3CC(CC(C3)C1)C2 | 0.47% (active) |
| COc1ccc(/C=C(\C#N)n2nnc3ccccc32)cc1 | 23% |

Reference: PubChem BioAssay (NCI)
